Screening data (PubChem BioAssay)
An excerpt weighted towards active compounds, which were near 6.2% of everything screened.
HT1080 IDH1KD tx: kills HT-1080 cells with IDH1 knockdown; Potency, µM (top dose mostly 46.1 µM), usual class: cytotoxic; HT-1080 IDH1 knockdown viability, ATP luminescence, 48 h; 2% of 360,000 active
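IDH1KD HT-1080 cells, 750/well, RPMI + 5% FBS; compound pinned after 2 h settling; 48 h, 37 °C; CellTiter-Glo luminescence; % activity normalised to DMSO and no-cell wells; curves fitted, classed by r2 and efficacy.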
KB-V1 MDR tox: kills drug-selected multidrug resistant KB-V1 cells | KB-V1 MDR cells viability, CellTiter-Glo, 72 h | Potency, µM (series often up to 46.1 µM), hits mostly cytotoxic | 3.4% of 400,000 active; note: nearly all actives have a fitted effect of over 60% in size
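Compound-treated KB-V1 multidrug-resistant cells, 72 h, 37 degrees C; viability by CellTiter-Glo. Fitted qHTS curves give the values.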
KB-3-1 cytotox: KB-3-1 parental cell cytotoxicity; AID 1347075; KB-3-1 viability, CellTiter-Glo ATP luminescence, 72 h; Potency, µM (doses to about 46.1 µM), most hits filed as cytotoxic; 1.4% of 400,000 active; note: nearly all actives have a fitted effect of over 60% in size
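Parental KB-3-1 adenocarcinoma cells in phenol-red-free DMEM with 10% FBS were pin-treated with compounds at several concentrations, incubated 72 h at 37 °C, and viability read by CellTiter-Glo luminescence; concentration-effect curves were fitted after normalization.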
HT1080NT lethal: kills 2HG-producing HT-1080-NT fibrosarcoma cells; HT-1080-NT fibrosarcoma viability, CellTiter-Glo ATP luminescence, 48 h; Potency, µM (series often up to 46.1 µM), usual class: cytotoxic; 1.6% of 360,000 active; AID 686970;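 note: NT is the 2HG producing partner of a matched IDH1 knockdown line; nearly all actives have a fitted effect of over 55% in size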
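Viability of the 2HG-overproducing fibrosarcoma line after 48 hours of compound exposure at 37 degrees C was determined by luminescence with CellTiter-Glo, and concentration-effect curves were then fitted and categorized.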
ATXN viability: cell viability loss in ATXN counter-screen. S2 cells (HEK-293 line with an ATXN2-luciferase reporter) viability, CellTiter-Fluor protease fluorescence, 24 h. 0.49% of 400,000 active. Potency, µM (highest dose often 56.7 µM), actives largely listed as cytotoxic; note: nearly all actives have a fitted effect of over 40% in size
ATXN2 expr inh: inhibitors of ATXN2 expression | Potency, µM (series often up to 57 µM), actives largely listed as inhibitors | AID 1745845 | 0.72% of 360,000 active | HEK-293 ATXN2-luciferase reporter, luminescence, 24 h; note: nearly all actives have a fitted effect of over 55% in size
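ATXN2-luciferase reporter cells (luciferase flanked by upstream and downstream ATXN2 gene portions) were treated 24 h at 37 °C with compounds at up to 57 uM. SteadyGlo luminescence gave expression; GF-AFC fluorescence gave viability.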
Large screens that a line does not name were inactive. Calls come from the whole dose curve; as a rule, active = well fitted curve in the direction sought with a large enough effect; inconclusive = small, poorly fitted or top-dose-only effect, or another doubt; inactive = no such curve, though single readings can be large; an effect the other way counts as inactive or inconclusive.

CC1Cc2ccccc2N1C(=O)CNCCCN(C)C (centres undefined)	none
O=S(=O)(Nc1cc(Sc2cccc3cccnc23)c(O)c2ccccc12)c1ccc(F)cc1	HT1080 IDH1KD tx 21µM, KB-V1 MDR tox inconclusive, KB-3-1 cytotox 3.3µM, HT1080NT lethal 23µM, ATXN viability 4µM, ATXN2 expr inh inconclusive
Oc1ccc(-c2ccc(-c3cc(Nc4cccc(CNC5CC5)c4)n[nH]3)cc2)c(O)c1	ATXN2 expr inh 2.4µM (no result: HT1080 IDH1KD tx, KB-V1 MDR tox, KB-3-1 cytotox, HT1080NT lethal, ATXN viability)
CC(=O)NCCNC(=O)c1cnn(-c2nccc(-c3cc(C)sc3C)n2)c1C	none (no result: HT1080 IDH1KD tx, KB-V1 MDR tox, KB-3-1 cytotox, HT1080NT lethal, ATXN2 expr inh)
COc1cccc(NC(=O)CCNC(=O)Cn2cnc3ccccc3c2=O)c1	none (no result: HT1080 IDH1KD tx, HT1080NT lethal)
Nc1ncnc(N2CCc3ccccc32)c1[N+](=O)[O-]	KB-V1 MDR tox 13µM, KB-3-1 cytotox inconclusive, ATXN viability inconclusive
CN(c1ccccc1)c1cc(Br)nc(Br)c1	KB-V1 MDR tox 21µM, KB-3-1 cytotox inconclusive
Cc1sc(NC(=O)/C=C/C(=O)O)c(C(N)=O)c1-c1ccc(C(C)(C)C)cc1	HT1080 IDH1KD tx 21µM, HT1080NT lethal inconclusive
CCOC(=O)C(=O)/C(C#N)=C/Nc1ccccc1	KB-V1 MDR tox inconclusive
O=C(NCc1ccccc1Cl)c1ccc(-n2cnc3cccnc32)cc1	KB-V1 MDR tox inconclusive (no result: HT1080 IDH1KD tx, HT1080NT lethal)
C[n+]1ccc(/C=C/c2ccc(C=S)cc2)c2ccccc21	KB-3-1 cytotox inconclusive (no result: HT1080 IDH1KD tx, HT1080NT lethal, ATXN viability, ATXN2 expr inh)
O=C(Nc1cc(Cl)cc(Cl)c1)c1cc(S(=O)(=O)N2CCc3ccccc3C2)ccc1F	none (no result: HT1080 IDH1KD tx, HT1080NT lethal)
Cc1cc(C)c2c(N)c(C(=O)Nc3cccc(C)c3C)sc2n1	HT1080 IDH1KD tx inconclusive, KB-V1 MDR tox 6.51µM, KB-3-1 cytotox inconclusive
Cc1ccc(C)c(NC(=O)c2cc(-c3cc(C)ccc3O)n[nH]2)c1	HT1080 IDH1KD tx inconclusive, HT1080NT lethal 33µM
CCNC(=O)NC(=O)CSc1ccc(S(=O)(=O)N(C)C2CCCCC2)cn1	KB-V1 MDR tox 21µM, ATXN viability inconclusive
CCn1c(/C=C/N(C(C)=O)c2ccccc2)[n+](CC)c2ccc(Cl)cc21	ATXN viability inconclusive
COc1ccc(OC)c(C2=Nn3c(nnc3-c3cc(C)[nH]n3)SC2)c1	KB-V1 MDR tox inconclusive, ATXN viability inconclusive
CCN1CCN(c2ccc(S(=O)(=O)N3CCCCC3)cc2NC(=O)c2ccccc2)CC1	none
O=C(CN1c2cccc3cccc(c23)S1(=O)=O)Nc1cccc(S(=O)(=O)N2CCOCC2)c1	KB-V1 MDR tox 18.4µM
COc1ccc(/C=N/NC(=O)c2ccoc2C)cc1COc1c(C)cccc1C	HT1080 IDH1KD tx 5.2µM, KB-V1 MDR tox inconclusive, KB-3-1 cytotox inconclusive, HT1080NT lethal 4.6µM, ATXN viability inconclusive
O=C(NCc1ccccc1)C1Cc2c(-c3cccc(F)c3)ccnc2O1 (centres undefined)	HT1080 IDH1KD tx 1.2µM, KB-V1 MDR tox 1.5µM, KB-3-1 cytotox 4.6µM, HT1080NT lethal inconclusive
Cc1cc(C)n(-c2nc(NCCN(C)C)c3c4c(sc3n2)CCCC4)n1	HT1080 IDH1KD tx 21µM, KB-V1 MDR tox inconclusive, HT1080NT lethal 21µM, ATXN viability 22µM, ATXN2 expr inh 14µM
N#Cc1nc(Cc2cccc3ccccc23)oc1NCc1ccco1	HT1080 IDH1KD tx inconclusive, KB-V1 MDR tox inconclusive
CC(=O)c1cccc(NC(=O)COc2ccccc2C(=O)Nc2ccccc2)c1	none (no result: HT1080 IDH1KD tx, HT1080NT lethal, ATXN viability, ATXN2 expr inh)
Cc1ccc(-c2nnc(Nc3ccc(C(N)=O)cc3)c3ccccc23)cc1S(N)(=O)=O	KB-V1 MDR tox inconclusive (no result: HT1080 IDH1KD tx, HT1080NT lethal)
CC1(C)C2CCC1(CS(=O)(=O)NCc1ccc(Cl)cc1Cl)C(=O)C2 (centres undefined)	KB-V1 MDR tox 10µM, KB-3-1 cytotox inconclusive
Cc1ccc(-c2nc3ccccc3c(=O)n2Cc2ccccc2)cc1	KB-V1 MDR tox 13µM, ATXN viability inconclusive
CCOc1ccc2[nH]c3c(N4CCN(C(=O)c5ccco5)CC4)ncnc3c2c1	HT1080 IDH1KD tx inconclusive, HT1080NT lethal inconclusive, ATXN2 expr inh inconclusive
CC(C)CCOc1cccc(OCC(=O)Nc2ccncc2)c1	HT1080 IDH1KD tx inconclusive, KB-V1 MDR tox 2.9µM, KB-3-1 cytotox inconclusive, HT1080NT lethal inconclusive
